Compound activity: PubChem, National Center for Advancing Translational Sciences (NCATS)
An excerpt weighted towards active compounds, which were near 2.6% of everything screened.
Cruzain noTriton = inhibitors of Trypanosoma cruzi cruzain without detergent; hit rate 2.3% among 200,000; purified cruzain, Z-FR-AMC fluorescence, no detergent; P25779; Potency, µM, most hits filed as inhibitors; AID 1476; note: nearly all actives have a fitted effect of over 40% in size
Target sequence (P25779 123-467 limits assumed): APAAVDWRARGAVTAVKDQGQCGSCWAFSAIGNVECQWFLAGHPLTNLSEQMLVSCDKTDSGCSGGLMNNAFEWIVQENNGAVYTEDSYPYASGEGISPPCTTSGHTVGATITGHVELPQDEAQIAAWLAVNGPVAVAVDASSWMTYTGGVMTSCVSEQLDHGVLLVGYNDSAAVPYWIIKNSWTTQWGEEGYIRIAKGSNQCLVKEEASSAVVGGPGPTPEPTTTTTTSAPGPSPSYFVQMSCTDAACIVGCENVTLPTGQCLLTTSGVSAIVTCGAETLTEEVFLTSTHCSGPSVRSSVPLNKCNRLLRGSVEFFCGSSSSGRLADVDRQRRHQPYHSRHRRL
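Purified cruzain at 1.5 nM, pre-incubated 15 min with compound at room temperature in 100 mM sodium acetate pH 5.5, 5 mM DTT, 0.00005% Triton X-100. Reaction started with 2 uM Z-FR-AMC; AMC fluorescence increase over 60 s gives rate.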
Cruzain Triton = blocks cruzain activity in presence of Triton detergent. P25779. purified cruzain, Z-FR-AMC fluorescence, 0.01% Triton. Potency, µM, actives largely listed as inhibitors. hit rate 0.43% among 200,000; note: nearly all actives have a fitted effect of over 40% in size
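In this qHTS format, compounds are incubated with 1.5 nM cruzain for 15 min at room temperature before 2 uM Z-FR-AMC is added. Release of AMC is followed at 360/450 nm, and progress is taken as the 60 s fluorescence difference.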
Each line names hits and unclear results; the compound was inactive in the other large screens. Calls come from the whole dose curve; as a rule, active = well fitted curve in the direction sought with a large enough effect; inconclusive = small, poorly fitted or top-dose-only effect, or another doubt; inactive = no such curve, though single readings can be large; an effect the other way counts as inactive or inconclusive.

CCOc1ccc2[nH]c(=O)c(CN(Cc3ccco3)C(CC)c3nnnn3Cc3ccccc3)cc2c1 (stereo unspecified)	none
Cc1cc(C)nc(/N=C(/NC(=O)Nc2ccc(Cl)c(Cl)c2)Nc2ccccc2)n1	Cruzain noTriton inconclusive
O=C1c2ccccc2C(=O)N1OS(=O)(=O)c1ccccc1	Cruzain noTriton 7.94µM, Cruzain Triton inconclusive
COC(=O)C1=C(C)OC(N)=C(C#N)C1c1c(C)nn(-c2ccccc2)c1Cl (stereo unspecified)	none
CC(C)n1nc(C(=O)Nc2nnc(SCc3c(Cl)cccc3Cl)s2)c2ccccc2c1=O	Cruzain noTriton 13µM
Fc1ccccc1-n1[nH]nnc1=S	Cruzain noTriton 13µM, Cruzain Triton 20µM
O=C(O)NCc1ccccc1 (tested in a mixture with another compound)	none
CC1Cc2ccccc2N1S(=O)(=O)c1nnc(NC(=O)c2cccc(F)c2)s1 (stereo unspecified)	none
CC(C)(C)c1ccc(S(=O)(=O)NCc2ccc3c(c2)CCN3C(=O)c2ccccc2)cc1	Cruzain noTriton inconclusive
CCOc1ccc(CCNC(=O)Cn2c(-c3cccs3)cc3cc(F)ccc32)cc1OCC	none
Cc1ccc(C)c(N2CCN(C(=O)c3cc4c(=O)n(Cc5ccccc5)ccc4nc3C)CC2)c1	Cruzain noTriton inconclusive
Cc1cnc(=O)[nH]c1SCC(=O)Nc1cc(C(F)(F)F)ccc1Cl	none
O=C1c2ccccc2C(=O)N1c1cccc(-c2csc(Nc3ccc4c(c3)OCO4)n2)c1	Cruzain noTriton 5µM
COc1cccc(NC(=O)Cn2c(=O)n(-c3ccccc3)c(=O)c3c4c(sc32)CCCC4)c1	none
CC(=O)Nc1ccc2nc(NC(=O)CS(=O)(=O)c3ccc(C)cc3)sc2c1	none
CCn1nnc2cc(C(=O)Nc3cc(C)ccc3C)ccc21	none
Cc1ccc(N2CCN(C(=O)c3nn(C)c4c3CSc3ccccc3-4)CC2C)cc1 (stereo unspecified)	none
O=C(C#Cc1cccc([N+](=O)[O-])c1)c1ccccc1	Cruzain Triton 8.9µM
COc1cc(Cl)c(C)cc1NC(=O)CCc1c(C)nc2c3cccnc3nn2c1C	none
CCOc1ccc(C(=O)N/N=C/c2ccccc2[N+](=O)[O-])cc1	none
Cc1ccc2c(Cl)cc(Cl)c(OCC(=O)Nc3cccc(S(N)(=O)=O)c3)c2n1	none
O=C(Cn1c(-c2cccs2)cc2cc(F)ccc21)NCCc1ccc(Cl)cc1	Cruzain noTriton 13µM
CC(C)c1ccc(NC(=O)Cn2cc(S(=O)(=O)N3CCN(c4ccccc4F)CC3)c3ccccc3c2=O)cc1	Cruzain noTriton 7.94µM
O=C(O)c1cc2c(cc1S(=O)(=O)O)[C@H]1[C@@H](C3[C@H]2[C@@]2(Cl)C(Cl)=C(Cl)C3(Cl)C2(Cl)Cl)[C@]2(Cl)C(Cl)=C(Cl)C1(Cl)C2(Cl)Cl (stereo partly specified)	none
COc1cccc2cc(/C(C)=N/Nc3nc(-c4cc(C)ccc4C)cs3)c(=O)oc12	Cruzain noTriton 5µM
COc1cccc(-n2c(SCc3cc(=O)oc4cc(O)c(O)cc34)nc3ccccc3c2=O)c1	Cruzain noTriton 25.1µM
COc1ccc(Cl)cc1NS(=O)(=O)c1cc(Cl)ccc1OC	none
Cc1ccc(CN2CCSc3ccc(C(=O)NCCc4ccccc4)cc32)cc1	none
COc1ccc2c(-c3cc4ccc(OCc5ccc(F)cc5)cc4oc3=O)cc(=O)oc2c1	Cruzain noTriton 10µM
CCC(=O)CCC(=O)c1ccc2ccccc2c1	none
O=C(Nc1cc(F)ccc1F)C1CCN(C(=O)c2cnn(-c3ccccc3)c2-n2cccc2)CC1	Cruzain noTriton inconclusive
C=CCn1c(SCc2nc3sc4c(c3c(=O)[nH]2)CCCC4)nc2ccccc2c1=O	Cruzain noTriton 13µM
COc1ccc2c(CNC3CCCCCC3)c(C(=O)O)n(Cc3ccc(C)cc3)c2c1	none
COc1ccccc1N1CCN(Cc2ccc(O)c3ncccc23)CC1	none
CCc1ccc(NC(=O)Cn2c(=O)n(CCCCC(=O)NCc3ccc4c(c3)OCO4)c(=O)c3ccccc32)cc1	none
C/C(=N/Nc1nc(-c2ccc(Cl)cc2)cs1)c1cccs1	Cruzain noTriton 3.98µM, Cruzain Triton inconclusive
COc1cccc(CNC(=O)CCCn2c(=O)c3cccn3c3ccc(F)cc32)c1OC	none
CC(NC(=O)c1ccc(F)cc1)c1nc2ccccc2n1Cc1ccccc1F (stereo unspecified)	none
CCc1ccc(NC(=O)CN2C(=O)C3(SCC(=O)N3c3ccccc3)c3ccccc32)cc1 (stereo unspecified)	none
O=C(Nc1nc2c(Cl)cccc2s1)c1ccc(Br)o1	none
COc1ccc(OC)c(NC(=O)CC2SC(=Nc3ccccc3)N(CCc3ccccn3)C2=O)c1 (stereo unspecified)	Cruzain noTriton inconclusive
COc1ccc(OC)c(CCNC(=O)CCn2c(=O)c3cccn3c3cccnc32)c1	none
Cc1ccc2oc(-c3ccc(NC(=O)CCC(=O)O)cc3)nc2c1	none
Cn1c(=O)[nH]c(=O)c2c1nc(N1CCN(c3cccc(Cl)c3)CC1)n2CCCc1ccccc1	Cruzain noTriton 12.6µM
CCOC(=O)c1oc2ccccc2c1NC(=O)COc1ccc(F)cc1	Cruzain noTriton 12.6µM
O=C1CC(N(CCc2ccccc2)C(=S)Nc2cc(Cl)ccc2Cl)C(=O)N1c1c(Cl)cccc1Cl (stereo unspecified)	Cruzain noTriton 13µM
O=C(NCCc1ccc(Cl)cc1)c1cnc2sc(N3CCCC3)nn2c1=O	none
O=C(Oc1ccc2ccccc2c1)c1cncc(Br)c1	Cruzain noTriton inconclusive
CCCN(CC1CC1)c1nc(N)c(C#N)c(CC#N)c1C#N	none
Cc1nc(N2CCCC2)ncc1C(=O)NCc1cccc(Cl)c1	none
O=C(Nc1ccc(Oc2ccccc2)cc1)c1ccc(F)c(S(=O)(=O)N2CCN(c3cccc(Cl)c3)CC2)c1	Cruzain noTriton 4µM
Cc1ccc(CN2CCSc3ccc(C(=O)NCC(C)c4ccccc4)cc32)cc1 (stereo unspecified)	none
COC(=O)N[C@H](c1ccccc1)[C@@]1(C)C[C@@H]1[C@@H](C)C(=O)Nc1ccc2ccccc2c1	none
CN(C)c1ccc(N=Cc2nc(-c3ccccc3)oc2OC(=O)c2cccc(Cl)c2)cc1	Cruzain noTriton 20µM
COC(=O)c1c(NC(=O)COc2ccc(Cl)cc2)sc(C)c1C	none
COc1cc2c(C(=O)N3CCN(c4ccc(F)cc4)CC3)cn(CC(C)C)c(=O)c2cc1OC	Cruzain noTriton inconclusive
Cc1cnn(C(=S)NCCc2ccccc2)c1	Cruzain noTriton 13µM, Cruzain Triton 16µM
COc1ccc(CNC(=O)c2c(Nc3ccccc3C)sc(C(=O)c3ccccc3)c2N)cc1	Cruzain noTriton inconclusive
CCOc1ccc(-c2nc(C(N)=O)c3c(n2)n(-c2ccc4c(c2)OCO4)c(=O)n3CC)cc1	none
CCc1ccc(NC(=O)COCc2cc(-c3ccc(F)cc3)on2)cc1	none
Cc1ccc(/C=C/C(=O)Nc2nc3ccccc3[nH]2)cc1	Cruzain noTriton 25µM
